We go through ten molecules from PubChem BioAssay (EPA / NIEHS).

Each structure is given as a SMILES string. Values joined by “and” are separate entries in the source; they are usually repeats but may differ in a detail not shown here. Identical values can stand only once. The source holds several records for some structures; these can differ, active in one and inactive in another. Active and inactive are the calls of the source. The calls were made as follows: active = hit-call score of the fitted dose curve at least 0.9, where 1 is the maximum; inactive = score below 0.9.

Read-out in assay [1]: Collagen III, COL3A1 (gene 1281)
The assay is described as follows: BSK_MyoF_CollagenIII: BioMAP Diversity Plus: MyoF Assay for Collagen III Biomarker Activity (AID 2284239). Particulars: primary human lung fibroblasts. The gist of the method:
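Lung fibroblast culture; 24 h compound exposure; collagen III by ELISA; gain-of-signal fit vs DMSO baseline.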

Read-out in assay [2]: Interleukin 17F (IL17F), IL17F (gene 112744)
The assay is described as follows: BSK_BT_xIL17F: BioMAP Diversity Plus: BT Assay for Interleukin 17F (IL17F) Biomarker Activity (AID 2284243). Conditions: primary human B cells with PBMC. A digest of the protocol:
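Secreted IL-17F, read on LumineX xMAP beads, was taken as the endpoint. Cultures combined human B cells and peripheral blood mononuclear cells, sampled 24 hours after dosing, with DMSO serving as negative control.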

Read-out in assay [3]: Actin alpha 1 (ACTA1), ACTA1 (gene 58)
Kind of assay: BSK_MyoF_ACTA1: BioMAP Diversity Plus: MyoF Assay for Actin alpha 1 (ACTA1) Biomarker Activity (AID 2284244). Particulars: primary human lung fibroblasts. The gist of the method: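 alpha-SMA levels read by ELISA against DMSO baseline, 24 h post-dose, in primary human lung fibroblasts. Parallel cultures stained with 0.1% SRB after 10% TCA fixation (560 nm) to flag overt cytotoxicity.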

Read-out in assay [4]: Interleukin 2 (IL2), IL2 (gene 3558)
Kind of assay: BSK_BT_xIL2: BioMAP Diversity Plus: BT Assay for Interleukin 2 (IL2) Biomarker Activity (AID 2284245). Conditions: primary human B cells with PBMC. The gist of the method: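 Secreted IL-2 was read by Luminex xMAP from B cells co-cultured with PBMC (human primary) 24 h post-dosing; activity was analysed as gain of signal relative to DMSO vehicle.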

Read-out in assay [5]: Basic fibroblast growth factor (bFGF), FGF2 (gene 2247)
The assay is described as follows: BSK_MyoF_bFGF: BioMAP Diversity Plus: MyoF Assay for Basic fibroblast growth factor (bFGF) Biomarker Activity (AID 2284246). Particulars: primary human lung fibroblasts. The gist of the method:
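bFGF was measured by ELISA in primary human lung fibroblasts 24 h after chemical addition. Signal was analysed as positive-direction change relative to DMSO baseline.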

Read-out in assay [6]: Collagen IV, COL4A1 (gene 1282)
The assay is described as follows: BSK_MyoF_CollagenIV: BioMAP Diversity Plus: MyoF Assay for Collagen IV Biomarker Activity (AID 2284247). Particulars: primary human lung fibroblasts. The gist of the method:
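Collagen IV quantified by ELISA in human lung fibroblast cultures 24 h after chemical treatment, with DMSO as baseline. Parallel SRB staining (0.1% SRB after TCA fixation, 560 nm) flags overt cytotoxicity.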

Read-out in assay [7]: Monokine induced gamma interferon (MIG), CXCL9 (gene 4283)
Kind of assay: BSK_KF3CT_MIG: BioMAP Diversity Plus: KF3CT Assay for Monokine induced gamma interferon (MIG) Biomarker Activity (AID 2284248). Particulars: primary human keratinocytes with fibroblasts. The gist of the method:
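ELISA read-out of MIG after 24 h chemical exposure of human skin primary co-culture (keratinocytes, foreskin fibroblasts). Gain of signal relative to DMSO negative control was analysed.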

Read-out in assay [8]: Interferon-inducible T-cell alpha chemoattractant (ITAC), CXCL11 (gene 6373)
Kind of assay: BSK_hDFCGF_ITAC: BioMAP Diversity Plus: hDFCGF Assay for Interferon-inducible T-cell alpha chemoattractant (ITAC) Biomarker Activity (AID 2284251). Particulars: primary human foreskin fibroblasts. The gist of the method: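 I-TAC levels were read by ELISA on human dermal foreskin fibroblast primary cultures 24 h after dosing, analysed against DMSO in the positive direction. Cytotoxicity was assessed alongside by sulforhodamine B total-protein staining.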

Read-out in assay [9]: Plasminogen activator inhibitor-1 (PAI1), SERPINE1 (gene 5054)
The assay is described as follows: BSK_KF3CT_PAI1: BioMAP Diversity Plus: KF3CT Assay for Plasminogen activator inhibitor-1 (PAI1) Biomarker Activity (AID 2284252). Conditions: primary human keratinocytes with fibroblasts. A digest of the protocol: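 PAI-1 levels quantified by ELISA after 24 h compound exposure of primary human skin keratinocytes co-cultured with fibroblasts. Activity is the gain relative to DMSO; cytotoxicity tracked in parallel cultures via SRB staining.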

Read-out in assay [10]: Monocyte Chemoattractant Protein-1 (MCP1), CCL2 (gene 6347)
The assay is described as follows: BSK_IMphg_MCP1: BioMAP Diversity Plus: IMphg Assay for Monocyte Chemoattractant Protein-1 (MCP1) Biomarker Activity (AID 2284253). Particulars: primary human endothelial cells with macrophages. A digest of the protocol: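 ELISA readout of MCP-1 at 24 hours in IMphg co-cultures of venular endothelial cells and macrophages, normalised to DMSO; parallel cultures stained with sulforhodamine B for overt cytotoxicity.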

Read-out in assay [11]: Interleukin-8 (IL8), CXCL8 (gene 3576)
Kind of assay: BSK_KF3CT_IL8: BioMAP Diversity Plus: KF3CT Assay for Interleukin-8 (IL8) Biomarker Activity (AID 2284254). Particulars: primary human keratinocytes with fibroblasts. A digest of the protocol: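 IL-8 read-out: ELISA, 24 h post-dose, human skin primary co-culture (keratinocytes + foreskin fibroblasts). DMSO = baseline; positive-direction fit.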

Read-out in assay [12]: Collagen I, COL1A1 (gene 1277)
Kind of assay: BSK_hDFCGF_CollagenI: BioMAP Diversity Plus: hDFCGF Assay for Collagen I Biomarker Activity (AID 2284250). Conditions: primary human foreskin fibroblasts. A digest of the protocol:
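Collagen I quantified by ELISA 24 h after chemical dosing of human dermal fibroblast primary cells, with parallel SRB staining (0.1%, TCA-fixed, 560 nm) for overt cytotoxicity.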

Read-out in assay [13]: Vascular cell adhesion molecule 1 (VCAM1), VCAM1 (gene 7412)
Kind of assay: BSK_BF4T_VCAM1: BioMAP Diversity Plus: BF4T Assay for Vascular cell adhesion molecule 1 (VCAM1) Biomarker Activity (AID 2284249). Conditions: primary human bronchial epithelial cells with fibroblasts. The gist of the method: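 Cell-surface VCAM-1 quantified by ELISA after 24 h chemical exposure of human bronchial epithelial/dermal fibroblast co-cultures, with SRB staining in parallel wells for cytotoxicity; DMSO baseline, positive-direction fitting.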

For `O=C(O)C(F)(F)C(F)(F)C(F)(F)C(F)(F)C(F)(F)C(F)(F)C(F)(F)C(F)(F)C(F)(F)C(F)F`, the AC50 in assay [1] is 18.7 µM (active) and 16.4 µM (active); in assay [3], 38.1 µM (active) and 36.2 µM (active); in [6], 8.18 µM (active) and 8.12 µM (active); in assay [7] it was 49.3 µM (active) and 48 µM (active); in assay [8], 12.8 µM (active) and 5.95 µM (active); in [9] it was 19.3 µM (active) and 13.8 µM (active). The AC50 in assay [10] is 49.5 µM (active) and 48.9 µM (active). Also, the outcome in assay [2], in assay [4], in assay [5] and in assay [11] was inactive.

Take `CCCCC(CC)COP(=O)(O)OCC(CC)CCCC` (stereo not drawn): the result in assay [7] and in [11] was inactive. Moreover, the AC50 in assay [8] was 29.7 µM (active) and 20 µM (active); in assay [9], 31.1 µM (active) and 26.6 µM (active).

Take `O=C(O)C(F)(OC(F)(F)C(F)(OC(F)(F)C(F)(OC(F)(F)C(F)(F)C(F)(F)F)C(F)(F)F)C(F)(F)F)C(F)(F)F` (stereo not drawn): the outcome in [1], in [2], in assay [3], in [4], in assay [5] and in assay [6] was inactive. The outcome in assay [7], in assay [12], in [8], in assay [9], in assay [10] and in [11] was inactive.

Take `CCN(CC)c1ccc2c(C)cc(=O)oc2c1`: the outcome in [1], in assay [2], in [3], in assay [4], in [5] and in assay [6] was inactive.

For `FC(F)(F)C(F)(F)C(F)(F)C(F)(F)C(F)(F)CCI`, the outcome in assay [1], in [2], in assay [3], in assay [4], in [5] and in [6] was inactive. The result in assay [7], in assay [9], in assay [10] and in assay [11] was inactive. The AC50 in assay [8] was 30 µM (active) and 40.9 µM (active).

`CS(C)(=O)=O`: the outcome in assay [1], in assay [2], in [3], in assay [4], in assay [5] and in assay [6] was inactive.

`O=C(O)C(F)(F)C(F)(F)C(F)(F)C(F)(F)C(F)(F)C(F)(F)C(F)(F)C(F)(F)C(F)(F)C(F)(F)C(F)(F)C(F)(F)C(F)(F)F`: the result in assay [1], in [2], in [3], in assay [4], in assay [5] and in assay [6] was inactive. Moreover, the outcome in [7], in assay [12], in assay [8], in [9], in [10] and in [11] was inactive. The half-maximal activity concentration (AC50) in [8] is 5.22 µM (active).

Consider `Oc1ccc(Nc2ccccc2)cc1`, for which the AC50 in [1] was 16.2 µM (active); in [2], 27.7 µM (active); in [4], 37.2 µM (active). For the same molecule, the result in assay [3], in assay [5] and in assay [6] was inactive.

For the molecule `CCCCOCCOCCOC(=O)CCCCC(=O)OCCOCCOCCCC`, the result in assay [1], in [2], in assay [3], in assay [4], in [5] and in assay [6] was inactive.

For `C=C(C)C(=O)OCCC(F)(F)C(F)(F)C(F)(F)C(F)(F)C(F)(C(F)(F)F)C(F)(F)F`, the result in assay [1], in assay [2], in assay [3], in [4], in [5] and in assay [6] was inactive. In addition, the outcome in assay [7], in assay [13], in [12], in assay [8], in [9] and in assay [10] was inactive. The result in assay [11] was inactive.
